{
  "source": "paper PMC12864922",
  "about": "“TDP-43 directly inhibits mRNA accumulation in neurites through modulation of mRNA stability”",
  "binders": {"B1": {"name": "ENSMUSG00000031028.145|Tub (ssRNA)", "RNA": "GGGAGUUCUACAGUCCGACGAUCGCUUCGAUAUCCGCAUGCUAACAGGAUCUAGGUCACCAUUCAAGUAAUGGUAUGCUUCAGGAAGAAUGUCCUCUCUGGGAAGACUCAGCUCCCAUUAUUGCCAGCAUGCCAUGAUCAGUGAGGGCUGUGUGCCAUGCUUAGGGGGAUGGCGCAGGGUGAGGGGAGCAGAGGAUAUUUUAGGGCCACAAGAGCUCAGAGGUAGCGGACCUCUGUGUGGUUCACCAACAGCAAUGCUGAUCCCUGAGUAUAGGGCACAUGUCUCUUGGUUACCUCACUGGUUCUCUUGCGGUCGCACUAGUGUGGAAUUCUCGGGUGUCAAGG"}, "B2": {"name": "ENSMUSG00000061578.1426|Ksr2 (ssRNA)", "RNA": "GGGAGUUCUACAGUCCGACGAUCGCUUCGAUAUCCGCAUGCUACUCUUCCUUUUCCUUUUUAGAUCUGUCUUGCUCUCUGUCUCUCUCACUCAUUGCCAACAUGUUGCUGGGAAAGAAUAUUUGAUUUAGAUGCCAAUCAGGAAGGCAAGUAGGAUGGAUGGAUGAGUGAGUGGAUAGGUAGGUAUAUAAAUGGAUGGAUGGGUGAUGGAUGGGUAAAUGAAUGGAUAGGUAUGUGAAUGAAUGGAUGAUGGAUGAAUGGAUGGGUAGGUGGGUAGAUAGGUAUAUGAAUGAAUGGAUGAAUGCUCUUGCGGUCGCACUAGUGUGGAAUUCUCGGGUGUCAAGG"}, "B3": {"name": "ENSMUSG00000043670.185|Diras1|17:21;114:118;148:152;162:171;177:184;217:221;250:260 (ssRNA)", "RNA": "GGGAGUUCUACAGUCCGACGAUCGCUUCGAUAUCCGCAUGCUAGCCUCUUUGCUGGUCAACACAACUCUGGAGACUGUCCCCCAUGUCUGCCCUGAGUUACGGAGCCCCUGUGGUAUCUGCGAGACUGUCCAGGAGACUUGAGUGGCUCCUGGGCCACACACCCACCCAGAUGAGGGUGACUUAGAAUUCACACAUUAUGUGCCACACACACACGAUGGCACACACACUGUCUUGGGAUGGGGUGUUCUUGCACCACUUACACAUCUUAGUGAGACCACAGUGUAAGUGGCCCACACACACACCUCUUGCGGUCGCACUAGUGUGGAAUUCUCGGGUGUCAAGG"}, "B4": {"name": "ENSMUSG00000029028.10|Lrrc47 (ssRNA)", "RNA": "GGGAGUUCUACAGUCCGACGAUCGCUUCGAUAUCCGCAUGCUAGACGGACCUGAUCACCCUCCCUCCCCACGUGACUGUGGUCCGCUGACAGGCUCCUGUAGGUGUGGGUGUGCUGUAGGUGUCUGUGUGGGUGUGGGUGUGCUGUAGGUGUCUGUGUGGGUGUGGGUGUGCUAUAGGUAUCUGUGGGUGUGCUGUAGGUGUCUGUGUGGGUGUGCUGUAGGUGUCUGUGUAGGUGUGGGUGUGCUGUAGGUGUCUGUGUGGGUGUGCUAGGUGUCUGUAUAGGUGUGGGUGUGCUGUAGAUGCUCUUGCGGUCGCACUAGUGUGGAAUUCUCGGGUGUCAAGG"}, "B5": {"name": "ENSMUSG00000029028.7|Lrrc47 (ssRNA)", "RNA": "GGGAGUUCUACAGUCCGACGAUCGCUUCGAUAUCCGCAUGCUAGGUGGUGUACCCAUCCAAGACGGACCUGAUCACCCUCCCUCCCCACGUGACUGUGGUCCGCUGACAGGCUCCUGUAGGUGUGGGUGUGCUGUAGGUGUCUGUGUGGGUGUGGGUGUGCUGUAGGUGUCUGUGUGGGUGUGGGUGUGCUAUAGGUAUCUGUGGGUGUGCUGUAGGUGUCUGUGUGGGUGUGCUGUAGGUGUCUGUGUAGGUGUGGGUGUGCUGUAGGUGUCUGUGUGGGUGUGCUAGGUGUCUGUAUAGGUCUCUUGCGGUCGCACUAGUGUGGAAUUCUCGGGUGUCAAGG"}, "B6": {"name": "ENSMUSG00000029028.10|Lrrc47|60:64;66:70;82:87;89:93;95:99;111:116;118:122;124:128;145:149;161:166;168:172;184:188;191:195;197:201;213:218;220:224;241:245;247:2 … (ssRNA)", "RNA": "GGGAGUUCUACAGUCCGACGAUCGCUUCGAUAUCCGCAUGCUAGACGGACCUGAUCACCCUCCCUCCCCACGUGACUGUGGUCCGCUGACAGGCUCCUGUAGCACACGCACACCUGUAGGUGUCACACACGCACACGCACACCUGUAGGUGUCACACACGCACACGCACACCUAUAGGUAUCUGUGGCACACCUGUAGGUGUCACACACGCACACCUGUAGGUGUCACACAAGCACACGCACACCUGUAGGUGUCACACACGCACACCUAGGUGUCUGUAUAGCACACGCACACCUGUAGAUGCUCUUGCGGUCGCACUAGUGUGGAAUUCUCGGGUGUCAAGG"}, "B7": {"name": "ENSMUSG00000029028.8|Lrrc47 (ssRNA)", "RNA": "GGGAGUUCUACAGUCCGACGAUCGCUUCGAUAUCCGCAUGCUAGUACCCAUCCAAGACGGACCUGAUCACCCUCCCUCCCCACGUGACUGUGGUCCGCUGACAGGCUCCUGUAGGUGUGGGUGUGCUGUAGGUGUCUGUGUGGGUGUGGGUGUGCUGUAGGUGUCUGUGUGGGUGUGGGUGUGCUAUAGGUAUCUGUGGGUGUGCUGUAGGUGUCUGUGUGGGUGUGCUGUAGGUGUCUGUGUAGGUGUGGGUGUGCUGUAGGUGUCUGUGUGGGUGUGCUAGGUGUCUGUAUAGGUGUGGGUCUCUUGCGGUCGCACUAGUGUGGAAUUCUCGGGUGUCAAGG"}, "B8": {"name": "ENSMUSG00000029028.6|Lrrc47 (ssRNA)", "RNA": "GGGAGUUCUACAGUCCGACGAUCGCUUCGAUAUCCGCAUGCUACUUGAAGGUGGUGUACCCAUCCAAGACGGACCUGAUCACCCUCCCUCCCCACGUGACUGUGGUCCGCUGACAGGCUCCUGUAGGUGUGGGUGUGCUGUAGGUGUCUGUGUGGGUGUGGGUGUGCUGUAGGUGUCUGUGUGGGUGUGGGUGUGCUAUAGGUAUCUGUGGGUGUGCUGUAGGUGUCUGUGUGGGUGUGCUGUAGGUGUCUGUGUAGGUGUGGGUGUGCUGUAGGUGUCUGUGUGGGUGUGCUAGGUGUCUGUCUCUUGCGGUCGCACUAGUGUGGAAUUCUCGGGUGUCAAGG"}, "B9": {"name": "ENSMUSG00000029028.9|Lrrc47 (ssRNA)", "RNA": "GGGAGUUCUACAGUCCGACGAUCGCUUCGAUAUCCGCAUGCUAAUCCAAGACGGACCUGAUCACCCUCCCUCCCCACGUGACUGUGGUCCGCUGACAGGCUCCUGUAGGUGUGGGUGUGCUGUAGGUGUCUGUGUGGGUGUGGGUGUGCUGUAGGUGUCUGUGUGGGUGUGGGUGUGCUAUAGGUAUCUGUGGGUGUGCUGUAGGUGUCUGUGUGGGUGUGCUGUAGGUGUCUGUGUAGGUGUGGGUGUGCUGUAGGUGUCUGUGUGGGUGUGCUAGGUGUCUGUAUAGGUGUGGGUGUGCUGCUCUUGCGGUCGCACUAGUGUGGAAUUCUCGGGUGUCAAGG"}},
  "note": "The full ranking holds about 9,900 sequences; the median of “r (bound/input frequency ratio)” is about 0.7, and the highest 2% start at about 6.5. The full list was thinned out, with the highest values kept by preference.",
  "data": [
    {"target": "TDP-43 (Homo sapiens, UniProt Q13148 1-414)", "sequence (Q13148 whole entry)": "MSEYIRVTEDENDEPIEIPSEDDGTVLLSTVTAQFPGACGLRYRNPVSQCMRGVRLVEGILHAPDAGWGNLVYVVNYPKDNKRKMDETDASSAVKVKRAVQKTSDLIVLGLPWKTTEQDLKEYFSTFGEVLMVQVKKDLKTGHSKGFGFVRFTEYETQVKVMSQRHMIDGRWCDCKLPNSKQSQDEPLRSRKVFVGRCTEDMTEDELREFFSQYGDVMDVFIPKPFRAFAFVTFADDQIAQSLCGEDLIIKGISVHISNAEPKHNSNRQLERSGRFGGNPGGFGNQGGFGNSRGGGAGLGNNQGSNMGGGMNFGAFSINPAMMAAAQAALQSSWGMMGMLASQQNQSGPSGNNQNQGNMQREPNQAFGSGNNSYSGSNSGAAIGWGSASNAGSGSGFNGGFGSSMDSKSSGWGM", "experiment": "RNA Bind-n-Seq with designed 260-mer pool; 25 mM Tris-HCl, 150 mM KCl, 3 mM MgCl2, BSA (printed 500 mg/mL), 20 units/mL SUPERase IN; pH not stated; 500 nM RNA pool, 1 h, 4 C; TDP-43 5, 50, 500 nM; high values mean tight binding", "conditions": "protein: recombinant; tags: SBP (GST cleaved off with PreScission; pGEX-GST-SBP)", "how_it_was_run": "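Duplicate measurements used two independent batches of recombinant SBP-tagged TDP-43, which was captured on streptavidin beads at 5, 50 or 500 nM. The beads were incubated with 500 nM of an in vitro-transcribed 260-nt 3′ UTR oligo pool for 1 h at 4 °C in 25 mM Tris-HCl, 150 mM KCl, 3 mM MgCl2, BSA and SUPERase IN. After washing, biotin elution, reverse transcription, PCR amplification and sequencing, binding was expressed as R: each oligo's normalized read abundance in the bound sample over its abundance in input.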", "values": [
      {"binder": "B1", "binding signal": "0.682 R (bound/input frequency ratio)"},
      {"binder": "B2", "binding signal": "4.09 R (bound/input frequency ratio)"},
      {"binder": "B3", "binding signal": "0.956 R (bound/input frequency ratio)"},
      {"binder": "B4", "binding signal": "6.52 R (bound/input frequency ratio)"},
      {"binder": "B5", "binding signal": "5.82 R (bound/input frequency ratio)"},
      {"binder": "B6", "binding signal": "1.07 R (bound/input frequency ratio)"},
      {"binder": "B7", "binding signal": "5.96 R (bound/input frequency ratio)"},
      {"binder": "B8", "binding signal": "5.29 R (bound/input frequency ratio)"},
      {"binder": "B9", "binding signal": "6.63 R (bound/input frequency ratio)"}
    ]}
  ]
}
